Compounds without any hit were thinned out: in the full panel of roughly 83,000, 20% have a hit.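 Cell lines were cultured in 96-well plates, exposed to a single compound concentration, and assessed for percent growth 48 hours later.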 Active and inactive are the calls of the source. How the source made its calls: active means growth percent below 10; inactive means the rest.
Assays:
Test in all cases: NCI-60 one-dose screen, 48 h (100 = growth as untreated, 0 = no growth, -100 = all killed)
Conditions in all cases: 10 µM unless noted
NCI-H23 lung = system: NCI-H23 lung
NCI-H226 lung = system: NCI-H226 lung
NCI-H322M lung = system: NCI-H322M lung
HOP-62 NSCLC = system: HOP-62 NSCLC
NCI-H460 lung = system: NCI-H460 lung
HOP-92 NSCLC = system: HOP-92 NSCLC
NCI-H522 lung = system: NCI-H522 lung
A549/ATCC NSCLC = system: A549/ATCC NSCLC
786-0 renal = system: 786-0 renal
COLO 205 colon = system: COLO 205 colon

Measured: growth

NC1=Nc2cc(OCCCN3Cc4ccccc4C3)c(OCC3CC3)cc2C12CCCC2
inactive: NCI-H23 lung 77.2% | NCI-H226 lung 80.7% | NCI-H322M lung 91.6% | HOP-62 NSCLC 77% | NCI-H460 lung 69.8% | HOP-92 NSCLC 40.7% | NCI-H522 lung 39.7% | A549/ATCC NSCLC 64.4% | 786-0 renal 55.6%
active: COLO 205 colon -62.5%

CO[C@H]1C[C@@H]2CC[C@@H](C)[C@@](O)(O2)C(=O)C(=O)N2CCCC[C@H]2C(=O)O[C@H]([C@H](C)C[C@@H]2CC[C@@H](O)[C@H](OC)C2)CC(=O)[C@H](C)/C=C(\C)[C@@H](O)[C@@H](OC)C(=O)[C@H](C)C[C@H](C)\C=C/C=C/C=C/1C
inactive: NCI-H23 lung 51.3% | NCI-H226 lung 47.9% | NCI-H322M lung 43.7% | HOP-62 NSCLC 43.8% | NCI-H460 lung 31.9% | HOP-92 NSCLC 41.1% | NCI-H522 lung 39.4% | A549/ATCC NSCLC 35.1% | 786-0 renal 42.1% | COLO 205 colon 44.3%

Cc1nn(-c2ccccc2)c2c1N=c1s/c(=C\c3cn(-c4ccccc4)nc3-c3ccc(Cl)cc3)c(=O)n1C(C)N2 (stereo not given)
inactive: NCI-H23 lung 79.4% | NCI-H226 lung 93.2% | NCI-H322M lung 113% | HOP-62 NSCLC 102% | NCI-H460 lung 93% | HOP-92 NSCLC 66.7% | NCI-H522 lung 10.2% | A549/ATCC NSCLC 87.8% | 786-0 renal 77.1% | COLO 205 colon 99.2%

CNC(=O)c1cc(Oc2ccc(NC(=O)Nc3cc(C(C)(C)C)nn3-c3ccc4ncccc4c3)c(F)c2)ccn1
active: NCI-H23 lung -49.5% | NCI-H226 lung -15.9% | NCI-H322M lung -17.8% | HOP-62 NSCLC -41.4% | NCI-H460 lung -40.8% | HOP-92 NSCLC -10.8% | NCI-H522 lung -47.7% | A549/ATCC NSCLC -16.1% | 786-0 renal -16.7% | COLO 205 colon -78.1%

O=C(Nc1cccc(Cl)c1)Nc1ncc(CCNc2ncnc3ccsc23)s1
active: COLO 205 colon -4.76%
inactive: NCI-H23 lung 30.6% | NCI-H226 lung 10.8% | NCI-H322M lung 55.5% | HOP-62 NSCLC 11.8% | NCI-H460 lung 20.1% | HOP-92 NSCLC 40.9% | NCI-H522 lung 13% | A549/ATCC NSCLC 14.9% | 786-0 renal 42.1%

C=CC(=O)Nc1cccc(Oc2nc(Nc3ccc(N4CCN(C)CC4)cc3)nc3ccsc23)c1
active: NCI-H226 lung -2.55% | NCI-H322M lung 4.69% | HOP-62 NSCLC -62% | NCI-H460 lung -59.8% | HOP-92 NSCLC -70.8% | NCI-H522 lung -77.1% | A549/ATCC NSCLC -74.1% | 786-0 renal -84% | COLO 205 colon -83.3%
inactive: NCI-H23 lung 32.2%

Cc1csc(-c2nnc(Nc3ccc(Oc4ncccc4-c4ccnc(N)n4)cc3)c3ccccc23)c1
inactive: NCI-H23 lung 54.6% | NCI-H226 lung 72.5% | NCI-H322M lung 30.5% | HOP-62 NSCLC 14.6% | NCI-H460 lung 25.3% | HOP-92 NSCLC 85.5% | NCI-H522 lung 30.8% | A549/ATCC NSCLC 26.6% | 786-0 renal 67.9%
active: COLO 205 colon -4.72%

Cc1cnc(NC(=O)Nc2cc(Br)c(C)cc2OC[C@@H]2CNCCO2)cn1
inactive: NCI-H23 lung 15% | NCI-H226 lung 51.2% | NCI-H322M lung 34.3% | HOP-62 NSCLC 12.5% | HOP-92 NSCLC 35% | A549/ATCC NSCLC 17.5%
active: NCI-H460 lung 4.27% | NCI-H522 lung -16.4% | 786-0 renal 2.83% | COLO 205 colon 3.34%

O=S1(=O)OC(c2cc(Cl)c(O)c(Br)c2)(c2cc(Cl)c(O)c(Br)c2)c2ccccc21
inactive: NCI-H23 lung 103% | NCI-H226 lung 104% | NCI-H322M lung 112% | HOP-62 NSCLC 99% | NCI-H460 lung 105% | HOP-92 NSCLC 68.5% | NCI-H522 lung 70.8% | A549/ATCC NSCLC 94.1% | 786-0 renal 106% | COLO 205 colon 115%

COc1ccc(-n2c(=O)c3ccccc3n(Cc3ccc(C(=O)NO)cc3)c2=O)cc1
inactive: NCI-H226 lung 31.8% | NCI-H322M lung 38.4% | HOP-62 NSCLC 25.8% | NCI-H460 lung 36.4% | HOP-92 NSCLC 48.2% | A549/ATCC NSCLC 38.6% | 786-0 renal 56.5%
active: NCI-H23 lung -50.1% | NCI-H522 lung -41.8% | COLO 205 colon -50.1%

Cc1cc(NCC(=O)Nc2ccc(-c3nc4ccccc4s3)cc2)no1
inactive: NCI-H23 lung 82.8% | NCI-H226 lung 91% | NCI-H322M lung 102% | HOP-62 NSCLC 111% | NCI-H460 lung 103% | HOP-92 NSCLC 100% | NCI-H522 lung 82.1% | A549/ATCC NSCLC 92.3% | 786-0 renal 102% | COLO 205 colon 108%

NC1(C(=O)N[C@@H](CCO)c2ccc(Cl)cc2)CCN(c2ncnc3[nH]ccc23)CC1
active: HOP-92 NSCLC -13.2% | 786-0 renal 1.31%
inactive: NCI-H23 lung 53% | NCI-H226 lung 17.3% | NCI-H322M lung 55% | HOP-62 NSCLC 33.9% | NCI-H460 lung 24.6% | NCI-H522 lung 44.2% | A549/ATCC NSCLC 56.6% | COLO 205 colon 32.1%

CC(=O)c1cnc2ccc(-c3cc(Cl)c(O)c(Cl)c3)nc2c1NC1CCC(CN(C)C)CC1 (stereo not given)
active: NCI-H23 lung -54.3% [2.5 µM] | NCI-H226 lung -16.3% [2.5 µM] | NCI-H322M lung -37.7% [2.5 µM] | HOP-62 NSCLC -34.4% [2.5 µM] | NCI-H460 lung -51.8% [2.5 µM] | HOP-92 NSCLC -20.3% [2.5 µM] | NCI-H522 lung -75.5% [2.5 µM] | A549/ATCC NSCLC -8.85% [2.5 µM] | 786-0 renal -48.3% [2.5 µM] | COLO 205 colon -94.2% [2.5 µM]

Source: PubChem BioAssay (NCI)
